Measured values: PubChem BioAssay (NCATS)
“And” between values parts separate entries of the source, which are not always exact repeats. Equal values may be shown once. Records with an inconclusive call do not appear. The source made the active and inactive calls. Unless noted, the call rests on the fitted dose curve; in most records, active means well fitted curve in either direction with a large enough effect (not every such curve was filed as active); inconclusive means small, poorly fitted or top-dose-only effect, or another doubt; inactive means flat fitted curve, though single readings scatter.

Experiments:
[1] = AP1 Signaling Pathway (AID 357);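 further: ME-180 reporter cells stimulated with EGF at its EC50 level; on the % scale 0 is the no-effect control and ±100 the full control effect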
How it was run: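 First, ME-180 AP-1-bla cells were cultured overnight at 37 °C in low-serum Opti-MEM. Next, titrated compounds with EC50 EGF were incubated 5 hours. Finally, CCF4 was added for 2.5 hours and the 460/530 nm ratio recorded.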

[2] = target: Cytochrome P450 1A2 (Homo sapiens) (UniProt P05177); assay: p450-cyp1a2 (AID 410; calls by dose curve;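 further: -100% = full effect of reference inhibitor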)
How it was run: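 Read-out is luminescence from luciferin produced by CYP1A2 demethylation of Luciferin-ME (100uM, at Km). Detection reagent stopped the 60 min NADPH-dependent reaction; signals were normalized to 57 uM furafylline.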

[3] = NFAT Signaling Pathway (AID 444); settings: Jurkat NFAT-bla M1, carbachol, beta-lactamase ratio, 5 h; at 17.2 µM (top of the series);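 further: carbachol stimulus at about its EC50 of 1 µM final; on the % scale 0 is the no-effect control and ±100 the full control effect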
How it was run: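 Read-out: CCF4 FRET ratio (460 nm/530 nm) after 1 h RT dye loading, used for %activity and AC50 from titration series. Cells: Jurkat NFAT-β-lactamase/M1 line, treated with compound plus 1 uM carbachol for 5 h, 37 °C.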

[4] = Stat Signaling Pathway (AID 446);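 further: ME-180 cervical cancer cells given 40 pM IL-6 alongside compound; SIE-controlled beta-lactamase reporter measured as 460/530 nm FRET emission ratio; on the % scale 0 is the no-effect control and ±100 the full control effect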
How it was run: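 Normalization used AC90 stimulation (300 pM IL-6) and AC90 inhibition (125 nM pan-JAK inhibitor at 40 pM IL-6). The underlying signal is SIE-driven beta-lactamase in ME-180 cells after 5 h IL-6 exposure with compound.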

[5] = target: Glucocorticoid receptor (Homo sapiens) (UniProt P04150); assay: GR-GFP Redistribution (AID 450;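 active means compounds whose dose series gives a full or clear partial fitted curve of increased nuclear translocation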; further: potency means the concentration at half of the fitted maximal effect); settings: U2OS GR-GFP nuclear translocation, laser cytometry, 2 h
[6] = target: Glucocorticoid receptor (Homo sapiens) (UniProt P04150); assay: GR-EFC Redistribution (AID 451; calls by dose curve; further: potency means the concentration at half of the fitted maximal effect); settings: CHO-K1 GR-EFC translocation, beta-gal luminescence, 2 h
How it was run: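 Translocation of GR-ED fusion to nuclear EA restores b-gal, read by luminescence after 1 h room-temperature detection. Engineered CHO-K1 biosensor cells, 1,000/well, exposed 2 h at 37 C to titrations up to 46 uM final.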

[7] = target: Mitogen-activated protein kinase 10 (Mus musculus) (UniProt Q61831); assay: JNK3 AlphaScreen Assay (AID 530);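 further: kinase came from lysate of stimulated human HepG2 cells; signal reports phosphorylation of biotinylated GST-cJun 1-79 at Ser73 with 10 µM ATP; on the % scale 0 is the no-effect control and ±100 the full control effect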
How it was run: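 Kinase buffer: 20 mM Tris-HCl pH 7.6, 10 mM MgCl2, 1 mM DTT, 0.1 mM Na3VO4, 0.01% Tween-20; ATP 10 uM. Substrate biotin-GST-cJun(1-79), enzyme from activated HepG2 lysates. Detection by Ser73 phospho-antibody AlphaScreen.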

[8] = target: 3',5'-cyclic-AMP phosphodiesterase 4B (Homo sapiens) (UniProt Q07343); assay: qHTS Assay for Inhibitors of PDE-IV (AID 607; active means well fitted activation curve with a large enough effect in the main read-out, with a control signal flat, not every such curve was filed as active; further: % of control where 0% means no effect)
How it was run: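 HEK293 ACTOne cells with CNG channel (1000/well), endogenous PDE4; membrane potential dye, compounds up to 22.9 uM final. Fluorescence Ex 535/Em 590; RO 20-1724 (100 uM final) as reference.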

[9] = qHTS Assay for Lipid Storage Modulators (AID 1519; calls by dose curve); settings: Drosophila S3 cells, BODIPY lipid droplet/cell ratio, laser cytometry, cells loaded with oleic acid; for activity change, negative = inhibition: at 25.7 µM (top of the series)
How it was run: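 Cells seeded at 5,000 per well were treated with compounds over a concentration series and loaded with oleic acid (400 uM, as added). Lipid droplet fluorescence (488 nm excitation, 500-530 nm channel) was read by laser-scanning cytometry and normalized to 20 uM Triacsin C.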

[10] = target: Ubiquitin carboxyl-terminal hydrolase 1 (Homo sapiens) (UniProt O94782); assay: Inhibitors of USP1/UAF1: Pilot qHTS (AID 504865; active means well fitted curve in the direction sought with a large enough effect; an effect the other way counts as inactive or inconclusive;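 further: rhodamine fluorescence freed from ubiquitin-rhodamine substrate followed over time; top concentration of the series differs between compounds; on the % scale 0 is the no-effect control and ±100 the full control effect; nearly all actives have a fitted effect of over 35% in size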)
How it was run: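 Deubiquitinase activity followed as kinetic rhodamine fluorescence release from 150 nM Ub-Rho. 1 nM USP1/UAF1 with compound, after 15 min room-temperature preincubation, in HEPES pH 7.8 buffer containing TCEP, EDTA, BSA and Tween-20.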

[11] = target: Cytochrome P450 3A4 (Homo sapiens) (UniProt P08684); assay: qHTS Assay for Activators of Cytochrome P450 3A4 (AID 885; active means well fitted curve in the direction sought with a large enough effect; an effect the other way counts as inactive or inconclusive; further: nearly all actives have a fitted effect of over 65% in size)
How it was run: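 Human CYP3A4 dealkylates Luciferin-PPXE to luciferin, which luciferase detection converts to light. Substrate was at its KM (25uM), buffer 200mM KPO4, reaction 60 min at RT.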

[12] = target: ATP-dependent 6-phosphofructokinase (Trypanosoma brucei brucei) (UniProt O15648); assay: qHTS Assay to Find Inhibitors of T. brucei phosphofructokinase: hit validation (AID 492961; active means well fitted curve in the direction sought with a large enough effect; an effect the other way counts as inactive or inconclusive)
How it was run: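 ADP-Glo luminescence read-out of ADP formed by 1.25 nM PFK from 0.1 mM ATP and 0.5 mM F6P (TEA pH 8.0, 45 min, RT). Compounds titrated; activity normalized to no-enzyme and full-enzyme controls.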

[13] = target: Luciferin 4-monooxygenase (Photinus pyralis) (UniProt P08659); assay: Biochemical firefly luciferase enzyme assay for NPC (AID 624030; active means well fitted curve in the direction sought with a large enough effect; an effect the other way counts as inactive or inconclusive;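 further: purified P. pyralis luciferase at 10 nM with luciferin and ATP substrate; 0% = DMSO and -100% = full luciferase inhibition by PTC124 control; nearly all actives have a fitted effect of over 70% in size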)
How it was run: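 Direct inhibition of firefly luciferase enzyme (10 nM final, 50 mM Tris Acetate) assessed by luminescence within 5 minutes. Percent activity scaled between DMSO and PTC124 positive control, with concentration-effect curves classified by fit quality and response.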

[14] = S16 Schwann cell viability assay (CellTiter-Glo assay) (AID 624031; active means well fitted curve in the direction sought with a large enough effect; an effect the other way counts as inactive or inconclusive;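 further: native untransfected S16 rat Schwann cells; cellular ATP luminescence as a viability measure; plate controls were DMSO-treated cells for no effect and cell-free wells for full effect; nearly all actives have a fitted effect of over 70% in size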)
How it was run: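 Cells were seeded at 500-750 per well in phenol red-free DMEM with 10% FBS and left overnight. Compounds or DMSO were pinned in, incubation ran 24 h at 37 °C/5% CO2, then CellTiter-Glo reagent was added and luminescence measured.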

[15] = S16 Schwann cell PMP22 intronic element firefly luciferase assay (AID 624032; active means well fitted curve in the direction sought with a large enough effect; an effect the other way counts as inactive or inconclusive;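 further: plate controls were DMSO for no effect and PTC124 positive control mean for full effect; nearly all actives have a fitted effect of over 30% in size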)
How it was run: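 Luciferase reporter of PMP22 intronic-element expression in stably transfected S16 rat Schwann cells, read by ONE-Glo luminescence after 24 h compound exposure at 37 C. Activity scaled between DMSO (0%) and positive-control PTC124; concentration-effect curves quality-classified.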

[16] = qHTS profiling for inhibitors of Plasmodium falciparum proliferation (AID 504749; active means well fitted curve in the direction sought with a large enough effect; an effect the other way counts as inactive or inconclusive;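 further: 0% = DMSO vehicle and full inhibition = artemisinin control; nearly all actives have a fitted effect of over 60% in size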); settings: P. falciparum in erythrocytes, SYBR Green DNA, 72 h, at 12.8 µM (top of the series)
How it was run: (§1)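 In a 72 h erythrocytic culture (37 C, humidified, 5% CO2) at 2.5% hematocrit and 0.3% starting parasitemia, compounds were tested; SYBR Green I in detergent lysis buffer stained parasite DNA overnight.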

3D7 = assay: as above; settings: P. falciparum in erythrocytes, SYBR Green DNA, 72 h; series mostly up to 28.7 µM
How it was run: as §1

CP262 = assay: as above; settings: P. falciparum in erythrocytes, SYBR Green DNA, 72 h; series mostly up to 28.7 µM
How it was run: as §1

ECU = assay: as above; settings: P. falciparum in erythrocytes, SYBR Green DNA, 72 h; series mostly up to 28.7 µM
How it was run: as §1

HB3 = assay: as above; settings: P. falciparum in erythrocytes, SYBR Green DNA, 72 h; series mostly up to 28.7 µM
How it was run: as §1

[17] = measured here: cell count channel max response
[18] = measured here: lipid channel max response

Cytochrome P450 1A2 (Homo sapiens), sequence (P05177 whole entry, looked up): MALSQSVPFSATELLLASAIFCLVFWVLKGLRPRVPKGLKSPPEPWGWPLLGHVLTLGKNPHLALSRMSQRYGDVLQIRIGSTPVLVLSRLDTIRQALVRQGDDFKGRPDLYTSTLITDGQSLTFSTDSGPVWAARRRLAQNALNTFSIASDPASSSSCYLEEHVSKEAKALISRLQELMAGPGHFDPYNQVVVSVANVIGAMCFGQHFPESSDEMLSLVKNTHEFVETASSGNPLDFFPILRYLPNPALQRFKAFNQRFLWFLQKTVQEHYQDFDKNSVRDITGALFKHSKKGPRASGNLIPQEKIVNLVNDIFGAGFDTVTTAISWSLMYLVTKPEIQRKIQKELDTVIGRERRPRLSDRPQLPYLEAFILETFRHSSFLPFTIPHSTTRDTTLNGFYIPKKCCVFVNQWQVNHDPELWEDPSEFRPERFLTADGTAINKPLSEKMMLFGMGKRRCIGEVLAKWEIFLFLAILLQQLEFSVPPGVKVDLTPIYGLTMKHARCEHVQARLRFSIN
Glucocorticoid receptor (Homo sapiens), sequence (P04150 whole entry, looked up, the tested form may be a part): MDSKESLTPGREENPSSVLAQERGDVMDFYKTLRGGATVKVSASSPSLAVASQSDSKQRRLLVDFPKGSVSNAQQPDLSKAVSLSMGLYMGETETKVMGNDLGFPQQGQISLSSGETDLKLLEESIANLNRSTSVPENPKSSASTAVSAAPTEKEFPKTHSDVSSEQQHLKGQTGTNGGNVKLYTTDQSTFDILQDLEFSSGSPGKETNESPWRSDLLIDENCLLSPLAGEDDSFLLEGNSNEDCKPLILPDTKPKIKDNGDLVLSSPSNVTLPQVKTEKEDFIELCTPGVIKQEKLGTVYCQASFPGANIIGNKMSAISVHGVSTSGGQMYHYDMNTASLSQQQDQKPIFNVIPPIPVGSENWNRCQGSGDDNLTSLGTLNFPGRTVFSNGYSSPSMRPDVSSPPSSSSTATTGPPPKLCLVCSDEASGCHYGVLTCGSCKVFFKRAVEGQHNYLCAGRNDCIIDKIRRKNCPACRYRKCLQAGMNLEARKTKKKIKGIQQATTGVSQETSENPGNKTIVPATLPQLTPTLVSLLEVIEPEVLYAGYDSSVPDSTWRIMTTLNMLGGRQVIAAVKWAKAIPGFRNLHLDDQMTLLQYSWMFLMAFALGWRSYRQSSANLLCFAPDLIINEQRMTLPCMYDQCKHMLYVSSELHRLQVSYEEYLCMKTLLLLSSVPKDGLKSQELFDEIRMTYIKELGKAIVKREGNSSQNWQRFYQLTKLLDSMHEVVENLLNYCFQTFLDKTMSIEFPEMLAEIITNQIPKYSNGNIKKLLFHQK
Ubiquitin carboxyl-terminal hydrolase 1 (Homo sapiens), sequence (O94782 whole entry, looked up): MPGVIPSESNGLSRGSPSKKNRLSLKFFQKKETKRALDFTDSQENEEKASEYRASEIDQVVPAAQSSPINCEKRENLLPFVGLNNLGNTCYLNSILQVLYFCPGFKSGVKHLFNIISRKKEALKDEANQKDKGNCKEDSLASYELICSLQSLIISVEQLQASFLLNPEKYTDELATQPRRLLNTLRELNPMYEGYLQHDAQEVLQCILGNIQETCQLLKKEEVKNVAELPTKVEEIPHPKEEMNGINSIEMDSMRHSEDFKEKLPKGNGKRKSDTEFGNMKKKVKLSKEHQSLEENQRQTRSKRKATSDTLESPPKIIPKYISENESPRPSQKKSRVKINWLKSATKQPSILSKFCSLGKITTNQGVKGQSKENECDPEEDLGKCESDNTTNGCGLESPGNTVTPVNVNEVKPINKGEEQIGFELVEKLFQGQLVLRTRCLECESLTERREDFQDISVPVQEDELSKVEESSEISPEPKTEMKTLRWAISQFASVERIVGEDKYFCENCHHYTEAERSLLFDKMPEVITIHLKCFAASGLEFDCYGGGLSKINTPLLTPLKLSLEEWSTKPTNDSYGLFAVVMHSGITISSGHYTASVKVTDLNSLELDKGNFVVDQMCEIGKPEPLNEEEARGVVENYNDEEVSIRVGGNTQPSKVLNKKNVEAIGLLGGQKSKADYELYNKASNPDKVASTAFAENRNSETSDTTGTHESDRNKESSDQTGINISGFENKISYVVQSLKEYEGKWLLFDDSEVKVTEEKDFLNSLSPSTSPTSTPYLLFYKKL
3',5'-cyclic-AMP phosphodiesterase 4B (Homo sapiens), sequence (Q07343 whole entry, looked up): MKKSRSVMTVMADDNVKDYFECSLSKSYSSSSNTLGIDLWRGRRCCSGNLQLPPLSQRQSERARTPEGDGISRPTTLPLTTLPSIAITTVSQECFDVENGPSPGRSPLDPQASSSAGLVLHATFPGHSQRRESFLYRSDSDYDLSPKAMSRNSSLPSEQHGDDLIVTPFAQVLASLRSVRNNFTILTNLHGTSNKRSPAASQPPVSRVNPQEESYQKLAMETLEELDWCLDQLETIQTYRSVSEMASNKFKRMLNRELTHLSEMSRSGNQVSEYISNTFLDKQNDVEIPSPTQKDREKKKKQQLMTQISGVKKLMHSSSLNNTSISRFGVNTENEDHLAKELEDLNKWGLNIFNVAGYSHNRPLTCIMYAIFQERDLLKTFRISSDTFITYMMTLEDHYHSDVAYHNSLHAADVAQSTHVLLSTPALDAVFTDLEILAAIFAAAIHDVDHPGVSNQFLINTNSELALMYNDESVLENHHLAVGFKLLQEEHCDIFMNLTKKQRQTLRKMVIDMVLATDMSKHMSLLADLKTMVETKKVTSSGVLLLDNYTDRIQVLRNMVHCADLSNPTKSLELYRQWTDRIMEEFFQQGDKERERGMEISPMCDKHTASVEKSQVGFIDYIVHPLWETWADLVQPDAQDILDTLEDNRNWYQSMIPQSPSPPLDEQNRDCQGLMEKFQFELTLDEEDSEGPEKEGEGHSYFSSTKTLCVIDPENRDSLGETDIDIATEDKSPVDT
Cytochrome P450 3A4 (Homo sapiens), sequence (P08684 whole entry, looked up): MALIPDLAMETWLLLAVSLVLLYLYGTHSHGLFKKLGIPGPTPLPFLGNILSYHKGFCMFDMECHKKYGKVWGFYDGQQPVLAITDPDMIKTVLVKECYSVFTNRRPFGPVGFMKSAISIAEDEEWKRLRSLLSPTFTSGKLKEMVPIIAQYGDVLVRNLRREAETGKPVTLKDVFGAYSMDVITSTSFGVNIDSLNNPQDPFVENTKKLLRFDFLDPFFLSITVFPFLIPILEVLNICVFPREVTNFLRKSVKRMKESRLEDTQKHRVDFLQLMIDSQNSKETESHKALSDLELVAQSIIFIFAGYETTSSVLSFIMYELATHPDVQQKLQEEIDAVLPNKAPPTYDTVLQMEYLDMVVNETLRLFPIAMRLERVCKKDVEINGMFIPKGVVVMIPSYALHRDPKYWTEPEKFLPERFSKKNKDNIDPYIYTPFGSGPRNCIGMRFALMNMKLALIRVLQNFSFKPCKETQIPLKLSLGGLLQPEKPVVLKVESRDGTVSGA
ATP-dependent 6-phosphofructokinase (Trypanosoma brucei brucei), sequence (O15648 whole entry, looked up): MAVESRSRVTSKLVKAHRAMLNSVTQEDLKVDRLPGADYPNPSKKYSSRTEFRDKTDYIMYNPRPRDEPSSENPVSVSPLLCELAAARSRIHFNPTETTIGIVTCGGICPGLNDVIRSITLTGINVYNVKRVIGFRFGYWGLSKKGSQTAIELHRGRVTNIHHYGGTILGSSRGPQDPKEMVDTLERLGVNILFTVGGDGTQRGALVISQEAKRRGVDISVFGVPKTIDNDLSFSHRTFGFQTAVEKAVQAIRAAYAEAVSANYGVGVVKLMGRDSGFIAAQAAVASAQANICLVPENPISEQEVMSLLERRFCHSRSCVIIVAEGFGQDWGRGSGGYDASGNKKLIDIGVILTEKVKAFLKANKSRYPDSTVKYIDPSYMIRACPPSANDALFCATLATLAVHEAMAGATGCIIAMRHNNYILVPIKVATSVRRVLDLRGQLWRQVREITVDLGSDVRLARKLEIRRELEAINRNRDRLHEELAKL
Luciferin 4-monooxygenase (Photinus pyralis), sequence (P08659 whole entry, looked up): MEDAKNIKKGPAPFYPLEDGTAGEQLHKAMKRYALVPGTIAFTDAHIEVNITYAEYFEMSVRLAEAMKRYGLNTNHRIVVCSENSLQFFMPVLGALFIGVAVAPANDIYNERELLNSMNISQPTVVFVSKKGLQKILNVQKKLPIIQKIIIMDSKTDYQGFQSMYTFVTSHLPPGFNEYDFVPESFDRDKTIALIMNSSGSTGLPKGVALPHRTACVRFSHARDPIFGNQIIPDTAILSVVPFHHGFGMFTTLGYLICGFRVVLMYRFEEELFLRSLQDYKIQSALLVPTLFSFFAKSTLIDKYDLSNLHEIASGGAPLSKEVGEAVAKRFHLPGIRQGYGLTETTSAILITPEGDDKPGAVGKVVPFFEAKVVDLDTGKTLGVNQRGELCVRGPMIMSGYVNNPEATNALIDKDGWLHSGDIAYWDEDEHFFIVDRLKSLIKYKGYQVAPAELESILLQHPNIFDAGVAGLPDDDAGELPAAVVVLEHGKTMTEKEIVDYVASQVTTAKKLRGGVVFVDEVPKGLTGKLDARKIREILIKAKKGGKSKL

CN1C(=O)CCS(=O)(=O)[C@@H]1c1ccc(Cl)cc1
-4.68%: max response [9, 18]
inactive: outcome [1] | Potency [2] | activity change, negative = inhibition [3] 1.85% | outcome [4] | Potency [5] > 20.6 µM | Potency [6] > 20.6 µM | outcome [7] | Potency [8] | activity change, negative = inhibition [9] -0.668% | Potency [10]
-4.45%: max response [9, 17]

CCN(CC)C(=O)N[C@@H]1C[C@H]2c3cccc4[nH]cc(c34)C[C@@H]2N(C)C1
-3.13% and -3.55%: max response [9, 17]
inactive: outcome [1] | Potency [2] | activity change, negative = inhibition [3] 3.13% and -9.31% | outcome [4] | outcome [7] | Potency [8] | Potency [11] | activity change, negative = inhibition [9] 2.1% and 1.29% | Potency [10]
-0.685% and -2.23%: max response [9, 18]

C[N+]1([O-])[C@@H]2CC[C@H]1CC(OC(=O)[C@@H](CO)c1ccccc1)C2 (some centres not stated)
inactive: outcome [1] | Potency [2] | outcome [4] | Potency [5] > 20.6 µM | Potency [6] > 20.6 µM | outcome [7] | activity change, negative = inhibition [9] -4.15% | Potency [12] | Potency [13] | Potency [14] | Potency [15] | activity, negative = inhibition ([16]; parasite line A) 1.56% | activity, negative = inhibition ([16]; parasite line B) -10% | Potency (3D7) | Potency (CP262) | Potency (ECU) | Potency (HB3)
1.61%: max response [9, 17]
-2.94%: max response [9, 18]
